Assay outcomes: PubChem BioAssay, The Scripps Research Institute Molecular Screening Center
Rows were chosen to be rich in hits. Some 2.9% of all compounds tested hit in one or more screens of this group.
ADAM17 inh: ADAM17 inhibitors, primary screen, biochemical, QFRET. recombinant ADAM17, EDANS/DABCYL FRET peptide cleavage. inhibition, % at 6.95 µM. actives 0.83% (n = 370,000);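 active = inhibition above the mean of compounds lying between control limits plus 3 SD, set per campaign, cut at about 8.5% in these data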;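 also: 0% = DMSO-only wells as the low control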
PLCb3 inh: human PLC-beta3 inhibitors, primary screen, biochemical, fluorescence | 1-phosphatidylinositol 4,5-bisphosphate phosphodiesterase beta-3 (Homo sapiens), Q01970 | actives 0.18% (n = 370,000) | inhibition, % at 12.2 µM | Purified PLC-beta3, fluorogenic substrate | AID 720704, 2013; in the data active = inhibition above about 11%;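 also: 0% = median of compound wells on plate and 100% = full blocker control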
ADAM10 inh: human ADAM10 inhibitors, primary screen, biochemical, QFRET, HTS; recombinant ADAM10, EDANS/DABCYL FRET peptide cleavage, 3 h; inhibition, % at 7 µM; Disintegrin and metalloproteinase domain-containing protein 10 (Homo sapiens), O14672; actives 0.62% (n = 370,000); AID 720582, 2013;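 active = inhibition above a per-campaign cutoff equal to the mean of compounds falling between control-based bounds plus 3 SD, cut at about 20% in these data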;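 also: 0% = DMSO wells while the 100% control is not disclosed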
Target sequence (O14672 214-748 limits assumed): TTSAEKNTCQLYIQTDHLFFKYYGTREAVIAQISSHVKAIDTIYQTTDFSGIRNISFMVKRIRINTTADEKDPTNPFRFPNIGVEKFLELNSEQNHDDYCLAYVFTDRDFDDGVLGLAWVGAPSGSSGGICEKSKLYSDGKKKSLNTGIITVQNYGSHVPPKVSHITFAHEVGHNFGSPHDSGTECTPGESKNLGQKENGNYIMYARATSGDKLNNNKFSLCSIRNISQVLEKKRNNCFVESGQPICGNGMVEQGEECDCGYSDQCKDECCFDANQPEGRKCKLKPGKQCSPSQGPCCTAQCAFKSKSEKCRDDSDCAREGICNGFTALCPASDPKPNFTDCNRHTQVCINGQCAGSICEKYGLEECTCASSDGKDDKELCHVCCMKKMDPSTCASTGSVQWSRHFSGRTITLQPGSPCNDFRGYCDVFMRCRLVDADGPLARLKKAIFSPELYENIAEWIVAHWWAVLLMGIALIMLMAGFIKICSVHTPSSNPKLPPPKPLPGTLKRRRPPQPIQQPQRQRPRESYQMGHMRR
PLC-gamma1 inh: PLC-gamma1 enzyme inhibitors, primary screen, biochemical, fluorescence, purified enzyme; fluorogenic substrate; inhibition, % at 12.2 µM; actives 0.84% (n = 370,000); AID 720700, 2013
KLK7 zymogen act: proKLK7 zymogen activators, primary screen, biochemical, fluorescence intensity | activation, % at 7 µM | actives 0.9% (n = 370,000) | purified proKLK7, EDANS-DABCYL substrate fluorescence; 100% is mature enzyme control, 0% vehicle;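 active = activation above the mean of all tested compounds plus 3 SD, computed per campaign excluding outliers beyond control limits, cut at about 13% in these data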
PLCgamma1 ctr: PLC-gamma1 enzyme inhibitors, counter-screen for PLC-beta3 inhibitor project, biochemical, fluorescence; shares compounds with PLC-gamma1 inh; purified PLC-gamma1, fluorogenic substrate; inhibition, % at 12.3 µM; actives 3.1% (n = 3,300)
PLCbeta3 conf: PLC-beta3 inhibitor confirmation, biochemical, fluorescence, purified enzyme | shares compounds with PLC-gamma1 inh | inhibition, % at 12.3 µM | actives 1% (n = 3,300) | AID 743261, 2014 | fluorogenic substrate fluorescence; in the data active = inhibition above about 11%
Numbers without * were called inactive; i = inactive; . = no result given. Rule as the data show it, unless noted: active = inhibition above about 9.5%; inactive = the rest.

SMILES | ADAM17 inh | PLCb3 inh | ADAM10 inh | PLC-gamma1 inh | KLK7 zymogen act | PLCgamma1 ctr | PLCbeta3 conf
C/C(=N/NC(=O)c1cccs1)c1cccc(N)c1 | 3 | -12 | 6 | 11* | -1 | -12 | -9
CN(C)c1cccc2c(S(=O)(=O)NC(=O)[C@H]3O[C@@H](n4ccc(=O)[nH]c4=O)[C@H](O)[C@@H]3O)cccc12 | -18 | i | -74 | i | -3 | . | .
COc1ccc2sc(-c3ccc(S(C)(=O)=O)cc3)c(C(=O)NCCCN3CCCC3=O)c2c1 | -24 | -83 | -86 | -61 | 3 | . | .
Cc1cccc(OCC(=O)N2CCc3ccccc3C2)c1 | -3 | -10 | 8 | 0 | -1 | . | .
CN(C(=O)COC(=O)COc1ccc2ccccc2c1)c1ccccc1 | 0 | -5 | -3 | -3 | 0 | . | .
CCOc1ccc(-c2ccc3nnc(SCC(=O)NCC4CCCO4)n3n2)cc1 (stereo not drawn) | -20 | -194 | -65 | -147 | 3 | . | .
COC(=O)c1ccc(Cn2ccc3ccc(-c4ccc5ccn(C(=O)C6CCCCC6)c5c4)cc32)cc1 | -9 | -114 | -20 | -75 | -2 | . | .
Cc1cccc(CC2S/C(=N/N=C/c3ccco3)N(c3ccccc3)C2=O)c1 (stereo not drawn) | 3 | 4 | 8 | 11* | 0 | 0 | -1
CCCCNc1ncnc2c1cnn2-c1ccc(C)cc1C | 4 | 10 | 16 | 11* | 0 | -5 | 0
COc1cccc(N2CCN(C(=O)Cn3c(=O)oc4ccccc43)CC2)c1 | 2 | -2 | 4 | 9.8* | 0 | -3 | -6
Cc1sc(NC(=O)CCC(=O)O)c(C#N)c1C | 1 | -6 | 3 | 11* | 0 | -7 | 1
Nc1ccc(O)c(-c2nc3ccccc3s2)c1 | -5 | -123 | -26 | -106 | -7 | . | .
CCC(C)[C@H]1CNCCN1CC1(c2ccccc2)CC1 (stereo partly drawn) | 5 | 14* | 1 | 8 | 0 | -4 | -6
CSc1scc2c1-c1nc(SCC(=O)C(C)(C)C)ncc1CC2 | -171 | -375 | -408 | -268 | -7 | . | .
S=C(Nc1ccc(Cl)cc1)c1nc2ccccc2[nH]1 | 3 | 8 | 10 | 6 | 1 | . | .
CN1CCC(N[C@@H](Cc2ccccc2)C(=O)NCC(c2ccccc2)c2ccccc2)(C(=O)NC2CCCCC2)CC1 | 3 | 9 | 7 | 12* | . | -1 | 1
c1ccc(Nc2cc(Nc3ccccc3)[nH]n2)cc1 | -3 | 5 | 0 | 22* | -1 | 3 | 3
Cc1c(N2C(=O)c3cccc4cccc(c34)C2=O)c(=O)n(-c2ccccc2)n1C | 5 | 12* | 9 | 9.8* | -1 | 14* | 5
CC(C)n1c(=O)c2ccccc2n1Cc1cn(C2CCCC2)nn1 | -88 | -53 | -316 | -45 | 3 | . | .
CCCC1CCC2(CC1)CCC2OC(=S)Nc1ccc(N(C)C)cc1 (stereo not drawn) | -2 | 1 | 1 | -1 | . | . | .
O=C1N2CCSC2=NC1(NS(=O)(=O)c1ccccc1)C(F)(F)F (stereo not drawn) | 4 | 5 | 6 | 10* | -1 | 2 | 2
CCN(CC)C(=O)CC[C@@H]1CC[C@]2(CCCN(Cc3ccccc3)C2)O1 | -6 | -3 | -24 | 2 | 1 | . | .
Cc1nc2ccc(S(=O)(=O)NCC(=O)N(C)Cc3ccc(F)cc3)cc2s1 | -3 | -1 | -4 | -1 | 1 | . | .
Cn1c(=O)c2c(nc(-n3ccnc3)n2Cc2ccccc2)n(C)c1=O | 3 | 2 | 0 | 10* | -1 | -1 | 0
O=C(COC(=O)c1ccco1)NCc1ccc2c(c1)OCO2 | -9 | -7 | -5 | -2 | 0 | . | .
